Experimental data from article PMC12864922, “TDP-43 directly inhibits mRNA accumulation in neurites through modulation of mRNA stability”.
In all, about 9,900 sequences were measured (“r (bound/input frequency ratio)”: median about 0.7, highest 2% from about 6.5 on). The sample holds the highest values, similar sequences and a random draw of the others, so the mix is not that of the screen.

B1: ENSMUSG00000031028.314|Tub|85:89 (ssRNA)
RNA: GGGAGUUCUACAGUCCGACGAUCGCUUCGAUAUCCGCAUGCUAUUUCUAGAGGGCAGUAGGACUUCCAUGCUGGGGCUGGCCUAUCUCCUGAUGAAAGAUUACAGUGCCAUCUCCUUCCCAUAGUUCACACACUGCCCUCCCUCCCUGACUUUAUAGGGAGAAAUCUCCUGACAUUAGAGGUGAUAGAAACCAGAGCUUUAGUCUAGUCAGGCUGUUUCUCUGGGUUGACAAGUUUAAGGUUGAACAGGCUGAUUUCUGGAAUCUCAUGAGUGGAGGGGACCCUGGUGGUUAAGAGCGGAACUCUCUUGCGGUCGCACUAGUGUGGAAUUCUCGGGUGUCAAGG
B2: ENSMUSG00000029636.416|Wasf3 (ssRNA)
RNA: GGGAGUUCUACAGUCCGACGAUCGCUUCGAUAUCCGCAUGCUAUGGAUGGAUGGGUGAGUAUAUGGGUAGAUAAAUGGAUGAGUGGAUGGGUGGGUUAGGUGGGUAAGUAGCUAGGUGGAUGGGUGGGUGGAUACAUGGAUGAGUGGAUGGGUGGAUUGGUGGGUGAGUGGAUAGGUGAAUGGAUGAUAGGUGGUGGAUGGUUGAGUGGGUGGAUUCAUGAUGGAUGGAUGGAUGGAUGGAUGGAUGGAUGGAUGGAUGAGUGGAUGGAUAAUAGGUUGAUGGGUGGAUAGGUAGAUGAGUGACUCUUGCGGUCGCACUAGUGUGGAAUUCUCGGGUGUCAAGG
B3: ENSMUSG00000029636.407|Wasf3 (ssRNA)
RNA: GGGAGUUCUACAGUCCGACGAUCGCUUCGAUAUCCGCAUGCUAAUACGGUAUUUUCUCAUAGUGUAAACUCAGGCAGAUGAAUAGCUGGAGAGUGGGUGGAUGGAUGGGUGAGUAUAUGGGUAGAUAAAUGGAUGAGUGGAUGGGUGGGUUAGGUGGGUAAGUAGCUAGGUGGAUGGGUGGGUGGAUACAUGGAUGAGUGGAUGGGUGGAUUGGUGGGUGAGUGGAUAGGUGAAUGGAUGAUAGGUGGUGGAUGGUUGAGUGGGUGGAUUCAUGAUGGAUGGAUGGAUGGAUGGAUGGAUGGACUCUUGCGGUCGCACUAGUGUGGAAUUCUCGGGUGUCAAGG
B4: ENSMUSG00000029636.401|Wasf3|14:18 (ssRNA)
RNA: GGGAGUUCUACAGUCCGACGAUCGCUUCGAUAUCCGCAUGCUAUUAUAGUGUUCCAACACAAUUGUAGCUGAGUUUCAGAUACGGUAUUUUCUCAUAGUGUAAACUCAGGCAGAUGAAUAGCUGGAGAGUGGGUGGAUGGAUGGGUGAGUAUAUGGGUAGAUAAAUGGAUGAGUGGAUGGGUGGGUUAGGUGGGUAAGUAGCUAGGUGGAUGGGUGGGUGGAUACAUGGAUGAGUGGAUGGGUGGAUUGGUGGGUGAGUGGAUAGGUGAAUGGAUGAUAGGUGGUGGAUGGUUGAGUGGGUGGCUCUUGCGGUCGCACUAGUGUGGAAUUCUCGGGUGUCAAGG
B5: ENSMUSG00000029636.392|Wasf3|68:72 (ssRNA)
RNA: GGGAGUUCUACAGUCCGACGAUCGCUUCGAUAUCCGCAUGCUACAUUUCAUGCUUAUACUUAAUCUACAGAUCGCAAGGUUGUUUUAUAUUAUCCCCUUAUAGUGUUCCAACACAAUUGUAGCUGAGUUUCAGAUACGGUAUUUUCUCAUAGUGUAAACUCAGGCAGAUGAAUAGCUGGAGAGUGGGUGGAUGGAUGGGUGAGUAUAUGGGUAGAUAAAUGGAUGAGUGGAUGGGUGGGUUAGGUGGGUAAGUAGCUAGGUGGAUGGGUGGGUGGAUACAUGGAUGAGUGGAUGGGUGGAUUGCUCUUGCGGUCGCACUAGUGUGGAAUUCUCGGGUGUCAAGG
B6: ENSMUSG00000029636.397|Wasf3 (ssRNA)
RNA: GGGAGUUCUACAGUCCGACGAUCGCUUCGAUAUCCGCAUGCUAGCAAGGUUGUUUUAUAUUAUCCCCUUAUAGUGUUCCAUGUGUAUUGUAGCUGAGUUUCAGAUACGGUAUUUUCUCAUAGUGUAAACUCAGGCAGAUGAAUAGCUGGAGAGUGGGUGGAUGGAUGGGUGAGUAUAUGGGUAGAUAAAUGGAUGAGUGGAUGGGUGGGUUAGGUGGGUAAGUAGCUAGGUGGAUGGGUGGGUGGAUACAUGGAUGAGUGGAUGGGUGGAUUGGUGGGUGAGUGGAUAGGUGAAUGGAUGAUACUCUUGCGGUCGCACUAGUGUGGAAUUCUCGGGUGUCAAGG
B7: ENSMUSG00000029636.408|Wasf3 (ssRNA)
RNA: GGGAGUUCUACAGUCCGACGAUCGCUUCGAUAUCCGCAUGCUAUAUUUUCUCAUAGUGUAAACUCAGGCAGAUGAAUAGCUGGAGAGUGGGUGGAUGGAUGGGUGAGUAUAUGGGUAGAUAAAUGGAUGAGUGGAUGGGUGGGUUAGGUGGGUAAGUAGCUAGGUGGAUGGGUGGGUGGAUACAUGGAUGAGUGGAUGGGUGGAUUGGUGGGUGAGUGGAUAGGUGAAUGGAUGAUAGGUGGUGGAUGGUUGAGUGGGUGGAUUCAUGAUGGAUGGAUGGAUGGAUGGAUGGAUGGAUGGAUGCUCUUGCGGUCGCACUAGUGUGGAAUUCUCGGGUGUCAAGG
B8: ENSMUSG00000029636.411|Wasf3 (ssRNA)
RNA: GGGAGUUCUACAGUCCGACGAUCGCUUCGAUAUCCGCAUGCUAACUCAGGCAGAUGAAUAGCUGGAGAGUGGGUGGAUGGAUGGGUGAGUAUAUGGGUAGAUAAAUGGAUGAGUGGAUGGGUGGGUUAGGUGGGUAAGUAGCUAGGUGGAUGGGUGGGUGGAUACAUGGAUGAGUGGAUGGGUGGAUUGGUGGGUGAGUGGAUAGGUGAAUGGAUGAUAGGUGGUGGAUGGUUGAGUGGGUGGAUUCAUGAUGGAUGGAUGGAUGGAUGGAUGGAUGGAUGGAUGGAUGAGUGGAUGGAUAAUCUCUUGCGGUCGCACUAGUGUGGAAUUCUCGGGUGUCAAGG
B9: ENSMUSG00000029636.415|Wasf3 (ssRNA)
RNA: GGGAGUUCUACAGUCCGACGAUCGCUUCGAUAUCCGCAUGCUAAGUGGGUGGAUGGAUGGGUGAGUAUAUGGGUAGAUAAAUGGAUGAGUGGAUGGGUGGGUUAGGUGGGUAAGUAGCUAGGUGGAUGGGUGGGUGGAUACAUGGAUGAGUGGAUGGGUGGAUUGGUGGGUGAGUGGAUAGGUGAAUGGAUGAUAGGUGGUGGAUGGUUGAGUGGGUGGAUUCAUGAUGGAUGGAUGGAUGGAUGGAUGGAUGGAUGGAUGGAUGAGUGGAUGGAUAAUAGGUUGAUGGGUGGAUAGGUAGAUCUCUUGCGGUCGCACUAGUGUGGAAUUCUCGGGUGUCAAGG
B10: ENSMUSG00000029636.393|Wasf3|62:66 (ssRNA)
RNA: GGGAGUUCUACAGUCCGACGAUCGCUUCGAUAUCCGCAUGCUAAUGCUUAUACUUAAUCUACAGAUCGCAAGGUUGUUUUAUAUUAUCCCCUUAUAGUGUUCCAACACAAUUGUAGCUGAGUUUCAGAUACGGUAUUUUCUCAUAGUGUAAACUCAGGCAGAUGAAUAGCUGGAGAGUGGGUGGAUGGAUGGGUGAGUAUAUGGGUAGAUAAAUGGAUGAGUGGAUGGGUGGGUUAGGUGGGUAAGUAGCUAGGUGGAUGGGUGGGUGGAUACAUGGAUGAGUGGAUGGGUGGAUUGGUGGGUCUCUUGCGGUCGCACUAGUGUGGAAUUCUCGGGUGUCAAGG
B11: ENSMUSG00000029636.403|Wasf3 (ssRNA)
RNA: GGGAGUUCUACAGUCCGACGAUCGCUUCGAUAUCCGCAUGCUAAUGUGUAUUGUAGCUGAGUUUCAGAUACGGUAUUUUCUCAUAGUGUAAACUCAGGCAGAUGAAUAGCUGGAGAGUGGGUGGAUGGAUGGGUGAGUAUAUGGGUAGAUAAAUGGAUGAGUGGAUGGGUGGGUUAGGUGGGUAAGUAGCUAGGUGGAUGGGUGGGUGGAUACAUGGAUGAGUGGAUGGGUGGAUUGGUGGGUGAGUGGAUAGGUGAAUGGAUGAUAGGUGGUGGAUGGUUGAGUGGGUGGAUUCAUGAUGGACUCUUGCGGUCGCACUAGUGUGGAAUUCUCGGGUGUCAAGG
B12: ENSMUSG00000029636.395|Wasf3|50:54 (ssRNA)
RNA: GGGAGUUCUACAGUCCGACGAUCGCUUCGAUAUCCGCAUGCUAAAUCUACAGAUCGCAAGGUUGUUUUAUAUUAUCCCCUUAUAGUGUUCCAACACAAUUGUAGCUGAGUUUCAGAUACGGUAUUUUCUCAUAGUGUAAACUCAGGCAGAUGAAUAGCUGGAGAGUGGGUGGAUGGAUGGGUGAGUAUAUGGGUAGAUAAAUGGAUGAGUGGAUGGGUGGGUUAGGUGGGUAAGUAGCUAGGUGGAUGGGUGGGUGGAUACAUGGAUGAGUGGAUGGGUGGAUUGGUGGGUGAGUGGAUAGGUCUCUUGCGGUCGCACUAGUGUGGAAUUCUCGGGUGUCAAGG
B13: ENSMUSG00000029636.410|Wasf3 (ssRNA)
RNA: GGGAGUUCUACAGUCCGACGAUCGCUUCGAUAUCCGCAUGCUAGUGUAAACUCAGGCAGAUGAAUAGCUGGAGAGUGGGUGGAUGGAUGGGUGAGUAUAUGGGUAGAUAAAUGGAUGAGUGGAUGGGUGGGUUAGGUGGGUAAGUAGCUAGGUGGAUGGGUGGGUGGAUACAUGGAUGAGUGGAUGGGUGGAUUGGUGGGUGAGUGGAUAGGUGAAUGGAUGAUAGGUGGUGGAUGGUUGAGUGGGUGGAUUCAUGAUGGAUGGAUGGAUGGAUGGAUGGAUGGAUGGAUGGAUGAGUGGAUGCUCUUGCGGUCGCACUAGUGUGGAAUUCUCGGGUGUCAAGG

molecular target: TDP-43 (Homo sapiens, UniProt Q13148 1-414); assay: RNA Bind-n-Seq with designed 260-mer pool; 25 mM Tris-HCl, 150 mM KCl, 3 mM MgCl2, BSA (printed 500 mg/mL), 20 units/mL SUPERase IN; pH not stated; 500 nM RNA pool, 1 h, 4 C; TDP-43 5, 50, 500 nM; high values mean tight binding; settings: protein: recombinant; tags: SBP (GST cleaved off with PreScission; pGEX-GST-SBP)
How it was run: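 An in vitro-transcribed pool of 260-nt 3′ UTR oligos (500 nM) was incubated for 1 h at 4 °C with recombinant SBP-tagged TDP-43 at 5, 50 or 500 nM held on streptavidin beads. The buffer contained 25 mM Tris-HCl, 150 mM KCl, 3 mM MgCl2, BSA and SUPERase IN. Biotin-eluted bound RNA was sequenced, and binding, R, is each oligo's normalized read abundance in the bound sample over that in input.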

Sequence of TDP-43 (Q13148 whole entry): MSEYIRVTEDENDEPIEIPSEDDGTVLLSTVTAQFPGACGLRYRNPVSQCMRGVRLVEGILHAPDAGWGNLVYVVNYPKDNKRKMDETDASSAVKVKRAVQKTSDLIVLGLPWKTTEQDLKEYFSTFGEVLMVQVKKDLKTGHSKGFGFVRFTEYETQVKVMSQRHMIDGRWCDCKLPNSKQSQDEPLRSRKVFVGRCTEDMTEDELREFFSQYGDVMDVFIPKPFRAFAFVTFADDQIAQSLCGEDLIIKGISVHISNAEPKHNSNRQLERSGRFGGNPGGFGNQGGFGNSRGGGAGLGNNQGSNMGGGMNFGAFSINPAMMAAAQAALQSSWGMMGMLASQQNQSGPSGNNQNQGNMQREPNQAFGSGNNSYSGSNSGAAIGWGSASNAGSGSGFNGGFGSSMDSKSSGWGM

Binder	binding signal
B1	1.56 R (bound/input frequency ratio)
B2	6.38 R (bound/input frequency ratio)
B3	3.52 R (bound/input frequency ratio)
B4	4.07 R (bound/input frequency ratio)
B5	4.14 R (bound/input frequency ratio)
B6	4.09 R (bound/input frequency ratio)
B7	20.3 R (bound/input frequency ratio)
B8	7.25 R (bound/input frequency ratio)
B9	2.19 R (bound/input frequency ratio)
B10	6.94 R (bound/input frequency ratio)
B11	15.4 R (bound/input frequency ratio)
B12	4.72 R (bound/input frequency ratio)
B13	2.97 R (bound/input frequency ratio)
